SMILES strings stand for the structures. Several values for one entry are separate records, joined by “and”; a condition that tells them apart may be missing. Equal entries are not always repeated. Results filed as inconclusive are left out. The source holds several records for some structures; these can differ, active in one and inactive in another. Activity calls are given as the source filed them. Unless noted, the call rests on the fitted dose curve; in most records, active means well fitted curve in either direction with a large enough effect (not every such curve was filed as active); inconclusive means small, poorly fitted or top-dose-only effect, or another doubt; inactive means flat fitted curve, though single readings scatter.

A short description of assay [1]: AP1 Signaling Pathway (AID 357).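 Further: ME-180 reporter cells stimulated with EGF at its EC50 level; on the % scale 0 is the no-effect control and ±100 the full control effect.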 The conditions noted are these: ME-180 AP-1-bla reporter, EGF-induced, beta-lactamase ratio, 5 h. The method, boiled down: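 Titration-series screen for positive or negative modulators of EC50 EGF-induced signaling in ME-180 cells carrying an AP-1-driven beta-lactamase reporter. After 5 hours at 37 degrees Celsius, CCF4 460nm/530nm emission ratio gave %Activity; AC50 values derived.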

Assay [2] concerns the target Cytochrome P450 1A2 (Homo sapiens) (UniProt P05177). The assay can be described thus: p450-cyp1a2 (AID 410; calls by dose curve; further: potency means the concentration at half of the fitted maximal effect;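 on activity change, negative = inhibition: -100% = full effect of reference inhibitor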). The conditions noted are these: recombinant CYP1A2, luciferin-ME demethylation, luminescence; series mostly up to 57 µM. An outline of the steps: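 Luminescent readout of luciferin formed from Luciferin-ME by human CYP1A2; data normalized against complete inhibition by 57 uM furafylline. Enzyme 20nM, substrate 100uM at Km, 100mM KPO4 buffer, 60 min reaction at room temperature.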

Assay [3] in a line: NFAT Signaling Pathway (AID 444).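 Further: carbachol stimulus at about its EC50 of 1 µM final; on the % scale 0 is the no-effect control and ±100 the full control effect.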 The conditions noted are these: Jurkat NFAT-bla M1, carbachol, beta-lactamase ratio, 5 h. The method, boiled down:
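Jurkat cells carrying an NFAT-driven β-lactamase reporter and co-transfected muscarinic M1 receptor were treated with compound plus carbachol (1 uM final, an EC50 level) for 5 h at 37 °C. CCF4 loading followed for 1 h at RT; 460/530 nm ratio gave %activity.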

Assay [4] can be described thus: Stat Signaling Pathway (AID 446).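 Further: ME-180 cervical cancer cells given 40 pM IL-6 alongside compound; SIE-controlled beta-lactamase reporter measured as 460/530 nm FRET emission ratio; on the % scale 0 is the no-effect control and ±100 the full control effect.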 The note with it: ME-180 SIE beta-lactamase reporter, IL-6 stimulated, 5 h. The method, boiled down: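 Reporter line: ME-180 cervical carcinoma, SIE-beta-lactamase. Treatment: compound with 40 pM IL-6, 5 hrs, 37 C, in low-serum OPTI-MEM with 10 mM HEPES pH 7.3. Detection: 460/530 nm fluorescence.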
In assay [5] the target is Glucocorticoid receptor (Homo sapiens) (UniProt P04150). Kind of assay: GR-GFP Redistribution (AID 450;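 active means compounds whose dose series gives a full or clear partial fitted curve of increased nuclear translocation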; further: potency means the concentration at half of the fitted maximal effect). The conditions noted are these: U2OS GR-GFP nuclear translocation, laser cytometry, 2 h.
The target is the same in assay [6]. Kind of assay: GR-EFC Redistribution (AID 451; calls by dose curve; further: potency means the concentration at half of the fitted maximal effect). The note with it: CHO-K1 GR-EFC translocation, beta-gal luminescence, 2 h. An outline of the steps:
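CHO-K1 cells stably expressing nuclear-localized β-gal enzyme acceptor and GR fused C-terminally to the enzyme donor fragment; ligand-driven nuclear translocation restores β-gal by complementation. Compounds titrated up to 46 uM final, 2 h at 37 °C; luminescence read.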

The target of assay [7] is Mitogen-activated protein kinase 10 (Mus musculus) (UniProt Q61831). The assay can be described thus: JNK3 AlphaScreen Assay (AID 530).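 Further: kinase came from lysate of stimulated human HepG2 cells; signal reports phosphorylation of biotinylated GST-cJun 1-79 at Ser73 with 10 µM ATP; on the % scale 0 is the no-effect control and ±100 the full control effect.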 The note with it: JNK3 lysate, c-Jun phosphorylation; series mostly up to 57.1 µM. The method, boiled down: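 Inhibitors reduce antibody binding to phosphorylated biotin-cJun, lowering AlphaScreen luminescence. Lysates from HepG2 cells pre-activated by IL-1beta plus TNF-alpha supplied JNK3; compounds were titrated.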

Cytochrome P450 1A2 (Homo sapiens), sequence (P05177 whole entry, looked up): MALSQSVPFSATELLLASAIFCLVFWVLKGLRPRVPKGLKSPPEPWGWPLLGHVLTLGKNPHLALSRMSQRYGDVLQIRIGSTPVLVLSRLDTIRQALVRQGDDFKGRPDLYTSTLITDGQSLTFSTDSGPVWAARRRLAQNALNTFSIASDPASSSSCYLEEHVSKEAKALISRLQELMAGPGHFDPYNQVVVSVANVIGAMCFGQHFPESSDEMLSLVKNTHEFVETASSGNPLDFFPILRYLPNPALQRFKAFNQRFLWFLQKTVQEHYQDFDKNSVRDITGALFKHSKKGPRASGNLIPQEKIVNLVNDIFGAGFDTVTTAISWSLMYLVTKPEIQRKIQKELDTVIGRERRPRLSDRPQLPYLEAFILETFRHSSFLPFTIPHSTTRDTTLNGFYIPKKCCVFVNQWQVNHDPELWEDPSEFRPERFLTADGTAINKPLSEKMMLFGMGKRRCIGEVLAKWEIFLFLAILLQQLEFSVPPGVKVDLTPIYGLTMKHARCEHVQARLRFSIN
Glucocorticoid receptor (Homo sapiens), sequence (P04150 whole entry, looked up): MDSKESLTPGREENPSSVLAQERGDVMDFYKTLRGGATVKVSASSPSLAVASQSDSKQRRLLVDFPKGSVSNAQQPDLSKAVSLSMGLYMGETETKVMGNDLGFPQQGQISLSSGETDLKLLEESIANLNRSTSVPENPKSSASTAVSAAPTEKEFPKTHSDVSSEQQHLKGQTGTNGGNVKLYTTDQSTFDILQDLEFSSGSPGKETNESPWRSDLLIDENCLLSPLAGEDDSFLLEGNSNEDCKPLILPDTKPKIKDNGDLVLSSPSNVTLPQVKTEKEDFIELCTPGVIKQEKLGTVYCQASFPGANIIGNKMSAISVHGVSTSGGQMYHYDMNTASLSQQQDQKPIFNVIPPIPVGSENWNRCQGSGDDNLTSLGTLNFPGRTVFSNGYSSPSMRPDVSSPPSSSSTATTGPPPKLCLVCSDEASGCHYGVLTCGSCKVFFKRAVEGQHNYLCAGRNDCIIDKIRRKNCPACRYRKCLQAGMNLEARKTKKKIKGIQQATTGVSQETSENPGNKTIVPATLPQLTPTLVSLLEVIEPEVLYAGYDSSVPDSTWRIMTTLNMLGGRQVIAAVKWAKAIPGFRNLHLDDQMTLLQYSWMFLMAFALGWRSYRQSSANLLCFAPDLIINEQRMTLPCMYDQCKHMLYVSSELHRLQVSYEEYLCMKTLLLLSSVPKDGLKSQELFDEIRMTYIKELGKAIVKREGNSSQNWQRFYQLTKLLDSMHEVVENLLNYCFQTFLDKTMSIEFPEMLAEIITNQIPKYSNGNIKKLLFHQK

Consider `O=c1cccc2n1CC1CNC[C@H]2C1`, for which the activity change, negative = inhibition in assay [1] (at 17.2 µM (top of the series)) is -4.28% (inactive); in assay [3] (at 17.2 µM (top of the series)) it was -12.9% (inactive). For the same molecule, the Potency entry is “inactive and 31.6 µM (active)” in assay [2]; > 20.6 µM (inactive) and > 46 µM (inactive) in assay [5]; > 46 µM (inactive) in assay [6]. The activity, negative = inhibition in assay [4] (at 17.2 µM (top of the series)) was 6.88% (inactive). Besides, in assay [7], the molecule was called inactive.

Consider `O=C(O)Cc1cnc[nH]1`, for which the activity change, negative = inhibition is 10.5% (inactive) in assay [1] (at 38 µM (top of the series)) and -2.43% (inactive) in assay [3] (at 38 µM (top of the series)). For the same molecule, the Potency entry in assay [2] was “inactive”. The activity, negative = inhibition in assay [4] (at 38 µM (top of the series)) was -3.06% (inactive). The Potency in assay [5] and in assay [6] was > 46 µM (inactive) throughout. Further, the molecule was classed as inactive in assay [7].

Consider `CCCN(CCC)[C@@H]1CCc2ccc(O)cc2C1`, for which, in assay [1] (at 38 µM (top of the series)), the activity change, negative = inhibition is 4.4% (inactive) and -2.26% (inactive). In addition, the Potency entry in assay [2] was “inactive”. The activity, negative = inhibition in assay [4] (at 38 µM (top of the series)) was -20.3% (inactive) and 11.5% (inactive). Also, the Potency in assay [5] and in assay [6] was > 46 µM (inactive) in each case. Besides, the call in assay [7] was inactive.

`CNCCc1ccc(O)c(O)c1`: the activity change, negative = inhibition in assay [1] (at 38 µM (top of the series)) was -12.9% (inactive); in assay [3] (at 38 µM (top of the series)), 4.43% (inactive). In addition, the activity, negative = inhibition in assay [4] (at 38 µM (top of the series)) was -23.7% (inactive). Besides, the Potency in assay [5] and in assay [6] was > 46 µM (inactive) in each case. Further, in assay [7], the result was inactive.

As to `CC1=NN=C(c2ccc(N)cc2)c2cc3c(cc2C1)OCO3`, the activity change, negative = inhibition in assay [1] (at 38 µM (top of the series)) is -19.4% (inactive); in assay [3] (at 38 µM (top of the series)) it was 7.54% (inactive). The values for the Potency in assay [2], in assay [5] and in assay [6] were 31.6 µM (active), > 46 µM (inactive) and > 46 µM (inactive), respectively. Also, in assay [7], the molecule was classed as inactive.

`CCCN1CCO[C@@H]2c3cc(O)ccc3OC[C@H]21`: the activity change, negative = inhibition in assay [1] (at 38 µM (top of the series)) is -14.2% (inactive) and 2.45% (inactive); in assay [3] (at 38 µM (top of the series)), 8.87% (inactive) and 8.95% (inactive). Besides, in assay [4] (at 38 µM (top of the series)), the activity, negative = inhibition is 12% (inactive) and -17.6% (inactive). The Potency in assay [5] and in assay [6] was > 46 µM (inactive) each time. In addition, the molecule was called inactive in assay [7].

Take `S=C(NC1CCCCC1)N1CCC(c2cnc[nH]2)CC1`: the activity change, negative = inhibition in assay [1] (at 38 µM (top of the series)) was -10.5% (inactive). In assay [4] (at 38 µM (top of the series)), the activity, negative = inhibition was 6.17% (inactive). Moreover, the Potency in assay [5] and in assay [6] was > 46 µM (inactive) in each case. Moreover, the call in assay [7] was inactive.

With `CCCN1CCC[C@H](c2cccc(O)c2)C1`, the activity change, negative = inhibition in assay [1] (at 38 µM (top of the series)) was -0.74% (inactive) and -8.16% (inactive); in assay [3] (at 38 µM (top of the series)), -6.4% (inactive) and -13.2% (inactive). In addition, in assay [2], the Potency result was “inactive”. In addition, the activity, negative = inhibition in assay [4] (at 38 µM (top of the series)) is 0.0297% (inactive) and 5.34% (inactive). The Potency in assay [5] and in assay [6] was > 46 µM (inactive) throughout. Moreover, in assay [7], the molecule was classed as inactive.

As to `CC[C@@]1(O)C(=O)OCc2c1cc1n(c2=O)Cc2cc3ccccc3nc2-1`, the activity change, negative = inhibition in assay [1] (at 17.2 µM (top of the series)) was -111% (active); in assay [1] (at 38 µM (top of the series)), -97.5% (active); in assay [3] (at 17.2 µM (top of the series)), -85.5% (active); in assay [3] (at 38 µM (top of the series)) it was -97% (active). The Potency in assay [2] was 7.94 µM (active) and 2.51 µM (active) and 1.58 µM (active); in assay [5], > 46 µM (inactive) and > 20.6 µM (inactive); in assay [6], > 46 µM (inactive) and > 20.6 µM (inactive). Further, the activity, negative = inhibition in assay [4] (at 17.2 µM (top of the series)) was -95.6% (active); in assay [4] (at 38 µM (top of the series)), 42.7% (active). Besides, the molecule was classed as inactive in assay [7].
